# Compounds without any hit were thinned out: in the full panel of roughly 79,000, 15% have a hit. Unmarked numbers belong to inactive results. The source made the active and inactive calls. No stated cut-off is given here; in the data, active means growth inhibition above about 70%; inactive means the rest.
# Key:
# [1] = NCI Yeast Anticancer Drug Screen. Data for the rad52 strain (AID 147);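 further: 0% = growth of vehicle-treated control cultures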; conditions: S. cerevisiae rad52 mutant growth inhibition, stronger effect = higher value
# Method in brief: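 Screen used a yeast mutant impaired in DNA repair. After compound exposure, growth was measured. Values reflect inhibition compared with vehicle-treated cells.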
# [2] = NCI Yeast Anticancer Drug Screen. Data for the wt1 strain (AID 149);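 further: 0% = growth of vehicle-treated wt1 cultures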; conditions: S. cerevisiae wt1 strain (SPY 50644) growth inhibition, stronger effect = higher value
# Method in brief: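 Vehicle-normalised growth inhibition; strain wt1; compound exposure.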
# [3] = NCI Yeast Anticancer Drug Screen. Data for the rad50EPP+ strain (AID 151);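 further: 0% = growth of vehicle-treated control cultures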; conditions: S. cerevisiae rad50 mutant strain, stronger effect = higher value
# Method in brief: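 Exposing the rad50EPP+ strain to each compound, growth was compared with vehicle-only cultures to give inhibition.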
# [4] = NCI Yeast Anticancer Drug Screen. Data for the mgt1 strain (AID 153); conditions: S. cerevisiae mgt1 mutant growth inhibition, stronger effect = higher value
# Method in brief: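 Genetically defined yeast (mgt1) treated with compound; inhibition of growth expressed against vehicle-treated controls.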
# [5] = NCI Yeast Anticancer Drug Screen. Data for the rad50 strain (AID 155);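 further: 0% = growth of vehicle-only cultures of the same strain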; conditions: S. cerevisiae rad50 strain growth inhibition, stronger effect = higher value
# Method in brief: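 A DNA repair-deficient yeast mutant serves as the test organism; compound-induced growth inhibition is calculated against vehicle-treated cells.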
# [6] = NCI Yeast Anticancer Drug Screen. Data for the mec2-1 strain (AID 157); conditions: S. cerevisiae mec2-1 strain, stronger effect = higher value
# Method in brief: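 Readout is yeast growth inhibition, normalised to vehicle-treated controls, in the mec2-1 strain exposed to compound.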
# [7] = NCI Yeast Anticancer Drug Screen. Data for the rad14 strain (AID 159);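 further: 0% = growth of vehicle-treated control cultures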; conditions: S. cerevisiae rad14 strain growth inhibition, stronger effect = higher value
# Method in brief: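 Vehicle-treated cultures served as the baseline for growth inhibition of a DNA repair-mutant yeast strain exposed to each compound.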
# [8] = NCI Yeast Anticancer Drug Screen. Data for the sgs1 mgt1 strain (AID 161);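 further: 0% = growth of cultures given vehicle only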; conditions: S. cerevisiae sgs1 mgt1 strain, stronger effect = higher value
# Method in brief: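 Percent growth inhibition was derived by comparing compound-exposed mutant yeast with vehicle-exposed cultures. The strain carries alterations in DNA damage repair.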
# [9] = NCI Yeast Anticancer Drug Screen. Data for the CLN2oe strain (AID 163);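 further: 0% = growth of vehicle-only control cultures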; conditions: S. cerevisiae CLN2oe strain, stronger effect = higher value
# Method in brief: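 Values reflect how much compound exposure reduced yeast growth, referenced to vehicle-exposed cells. Assay organism is a strain with a defined genetic change affecting cell-cycle control.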
# [10] = NCI Yeast Anticancer Drug Screen. Data for the cln2 rad14 strain (AID 165);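 further: 0% = growth equal to vehicle treated cultures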; conditions: S. cerevisiae cln2 rad14 strain, stronger effect = higher value
# Method in brief: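 Relative to vehicle controls, growth inhibition of compound-treated cln2 rad14 yeast was recorded.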
# [11] = NCI Yeast Anticancer Drug Screen. Data for the bub3 strain (AID 167); conditions: S. cerevisiae bub3 mutant strain, stronger effect = higher value
# Method in brief: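 Inhibition values come from growth of compound-treated mutant yeast normalised to vehicle-treated controls.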
# [12] = NCI Yeast Anticancer Drug Screen. Data for the wt2 strain (AID 169);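 further: 0% = growth of vehicle-treated yeast cultures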; conditions: S. cerevisiae wt2 strain growth inhibition, stronger effect = higher value
# Method in brief: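 Values express reduction in yeast growth under compound treatment, referenced to vehicle-treated cells.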
# [13] = NCI Yeast Anticancer Drug Screen. Data for the mlh1 strain (AID 171);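 further: 0% = growth of vehicle-treated control cultures of the same strain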; conditions: S. cerevisiae mlh1 strain growth inhibition, stronger effect = higher value
# Method in brief: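 Steps: expose the defined-mutant yeast strain to compound; expose a parallel culture to vehicle; measure growth; express compound effect as inhibition relative to the vehicle culture.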
# [14] = NCI Yeast Anticancer Drug Screen. Data for the sgs1 strain (AID 173);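 further: 0% = growth of vehicle-only control cultures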; conditions: S. cerevisiae sgs1 mutant, stronger effect = higher value
# Method in brief: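 Treat defined-mutant yeast with compound; measure growth; calculate inhibition relative to vehicle-treated cells.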
# [15] = NCI Yeast Anticancer Drug Screen. Data for the mlh1 rad18 strain (AID 175); conditions: S. cerevisiae mlh1 rad18 strain growth inhibition, stronger effect = higher value
# Method in brief: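 Test agents were incubated with a yeast strain of defined genotype (DNA damage repair defect). Inhibition of growth was derived by comparison with vehicle-exposed cultures.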
# [16] = NCI Yeast Anticancer Drug Screen. Data for the rad18 strain (AID 177); conditions: S. cerevisiae rad18 mutant growth inhibition, stronger effect = higher value
# Method in brief: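 A genetically defined yeast mutant impaired in DNA damage repair was treated with test compounds, then its growth was measured against cultures receiving vehicle alone.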
# [17] = at 5.0 µM (retest, dose inferred, filed as 0.5)
# [18] = at 50.0 µM (retest, dose inferred, filed as 5.0)
structure (smiles),measurement,setting,value
Cc1c(N)nc([C@H](CC(N)=O)NC[C@H](N)C(N)=O)nc1C(=O)N[C@H](C(=O)N[C@H](C)[C@@H](O)[C@H](C)C(=O)N[C@H](C(=O)NCCc1nc(-c2nc(C(=O)NCCC[S+](C)C)cs2)cs1)[C@@H](C)O)C(OC1OC(CO)C(O)C(O)C1OC1OC(CO)C(O)C(OC(N)=O)C1O)c1cnc[nH]1 (stereo partly drawn),growth inhibition,[1]; at 1.2 µM,7%
same,growth inhibition,[1]; at 3.7 µM,19%
same,growth inhibition,[1]; at 11.0 µM,54%
same,growth inhibition,[1]; at 33.0 µM,91% (active)
same,growth inhibition,[1]; at 100.0 µM,96% (active)
same,growth inhibition,[2]; at 1.2 µM,0%
same,growth inhibition,[2]; at 3.7 µM,1%
same,growth inhibition,[2]; at 11.0 µM,11%
same,growth inhibition,[2]; at 33.0 µM,27%
same,growth inhibition,[2]; at 100.0 µM,74% (active)
same,growth inhibition,[3]; at 1.2 µM,0%
same,growth inhibition,[3]; at 3.7 µM,7%
same,growth inhibition,[3]; at 11.0 µM,31%
same,growth inhibition,[3]; at 33.0 µM,68%
same,growth inhibition,[3]; at 100.0 µM,94% (active)
same,growth inhibition,[4]; at 1.2 µM,-3%
same,growth inhibition,[4]; at 3.7 µM,2%
same,growth inhibition,[4]; at 11.0 µM,11%
same,growth inhibition,[4]; at 33.0 µM,35%
same,growth inhibition,[4]; at 100.0 µM,91% (active)
same,growth inhibition,[5]; at 1.2 µM,8%
same,growth inhibition,[5]; at 3.7 µM,27%
same,growth inhibition,[5]; [17],98% (active)
same,growth inhibition,[5]; at 11.0 µM,63%
same,growth inhibition,[5]; at 33.0 µM,94% (active)
same,growth inhibition,[5]; [18],99% (active)
same,growth inhibition,[5]; at 50.0 µM,93.2% (active)
same,growth inhibition,[5]; at 100.0 µM,95% (active)
same,growth inhibition,[6]; at 1.2 µM,1%
same,growth inhibition,[6]; at 3.7 µM,12%
same,growth inhibition,[6]; [17],99% (active)
same,growth inhibition,[6]; at 11.0 µM,29%
same,growth inhibition,[6]; at 33.0 µM,52%
same,growth inhibition,[6]; [18],99% (active)
same,growth inhibition,[6]; at 50.0 µM,93.5% (active)
same,growth inhibition,[6]; at 100.0 µM,94% (active)
same,growth inhibition,[7]; at 1.2 µM,4%
same,growth inhibition,[7]; at 3.7 µM,11%
same,growth inhibition,[7]; at 11.0 µM,29%
same,growth inhibition,[7]; at 33.0 µM,78% (active)
same,growth inhibition,[7]; at 100.0 µM,95% (active)
same,growth inhibition,[8]; [17],98% (active)
same,growth inhibition,[8]; [18],99% (active)
same,growth inhibition,[8]; at 50.0 µM,93.3% (active)
same,growth inhibition,[9]; at 1.2 µM,2%
same,growth inhibition,[9]; at 3.7 µM,-7%
same,growth inhibition,[9]; at 11.0 µM,14%
same,growth inhibition,[9]; at 33.0 µM,43%
same,growth inhibition,[9]; at 100.0 µM,94% (active)
same,growth inhibition,[10]; [17],96% (active)
same,growth inhibition,[10]; [18],98% (active)
same,growth inhibition,[10]; at 50.0 µM,89.8% (active)
same,growth inhibition,[11]; at 1.2 µM,-2%
same,growth inhibition,[11]; at 3.7 µM,2%
same,growth inhibition,[11]; [17],98% (active)
same,growth inhibition,[11]; at 11.0 µM,14%
same,growth inhibition,[11]; at 33.0 µM,53%
same,growth inhibition,[11]; [18],99% (active)
same,growth inhibition,[11]; at 50.0 µM,93.7% (active)
same,growth inhibition,[11]; at 100.0 µM,91% (active)
same,growth inhibition,[12]; at 1.2 µM,0%
same,growth inhibition,[12]; at 3.7 µM,2%
same,growth inhibition,[12]; at 11.0 µM,21%
same,growth inhibition,[12]; at 33.0 µM,54%
same,growth inhibition,[12]; at 100.0 µM,93% (active)
same,growth inhibition,[13]; at 1.2 µM,0%
same,growth inhibition,[13]; at 3.7 µM,4%
same,growth inhibition,[13]; at 11.0 µM,18%
same,growth inhibition,[13]; at 33.0 µM,61%
same,growth inhibition,[13]; at 100.0 µM,95% (active)
same,growth inhibition,[14]; at 1.2 µM,2%
same,growth inhibition,[14]; at 3.7 µM,8%
same,growth inhibition,[14]; at 11.0 µM,31%
same,growth inhibition,[14]; at 33.0 µM,77% (active)
same,growth inhibition,[14]; at 100.0 µM,96% (active)
same,growth inhibition,[15]; [17],99% (active)
same,growth inhibition,[15]; [18],99% (active)
same,growth inhibition,[15]; at 50.0 µM,92.8% (active)
same,growth inhibition,[16]; at 1.2 µM,6%
same,growth inhibition,[16]; at 3.7 µM,27%
same,growth inhibition,[16]; at 11.0 µM,67%
same,growth inhibition,[16]; at 33.0 µM,94% (active)
same,growth inhibition,[16]; at 100.0 µM,97% (active)
